Reference: the supplement of paper PMC11732987, “Enantioselective OTUD7B fragment discovery through chemoproteomics screening and high-throughput optimisation” (Communications Chemistry, 2025)

Assays:
Test in all cases: log2 ratio of Biotin-Ahx-Ub-VS probe labelling (fragment/DMSO); higher = less target engagement (more negative = stronger competition), active = hit call of the paper (q ≤ 0.05, log2 ratio ≤ -1)
Conditions in all cases: compound concentration: 200 uM; treatment time: 3 h
[1] = target: T1, USP19 (UniProt O94966)
T1 sequence (whole entry): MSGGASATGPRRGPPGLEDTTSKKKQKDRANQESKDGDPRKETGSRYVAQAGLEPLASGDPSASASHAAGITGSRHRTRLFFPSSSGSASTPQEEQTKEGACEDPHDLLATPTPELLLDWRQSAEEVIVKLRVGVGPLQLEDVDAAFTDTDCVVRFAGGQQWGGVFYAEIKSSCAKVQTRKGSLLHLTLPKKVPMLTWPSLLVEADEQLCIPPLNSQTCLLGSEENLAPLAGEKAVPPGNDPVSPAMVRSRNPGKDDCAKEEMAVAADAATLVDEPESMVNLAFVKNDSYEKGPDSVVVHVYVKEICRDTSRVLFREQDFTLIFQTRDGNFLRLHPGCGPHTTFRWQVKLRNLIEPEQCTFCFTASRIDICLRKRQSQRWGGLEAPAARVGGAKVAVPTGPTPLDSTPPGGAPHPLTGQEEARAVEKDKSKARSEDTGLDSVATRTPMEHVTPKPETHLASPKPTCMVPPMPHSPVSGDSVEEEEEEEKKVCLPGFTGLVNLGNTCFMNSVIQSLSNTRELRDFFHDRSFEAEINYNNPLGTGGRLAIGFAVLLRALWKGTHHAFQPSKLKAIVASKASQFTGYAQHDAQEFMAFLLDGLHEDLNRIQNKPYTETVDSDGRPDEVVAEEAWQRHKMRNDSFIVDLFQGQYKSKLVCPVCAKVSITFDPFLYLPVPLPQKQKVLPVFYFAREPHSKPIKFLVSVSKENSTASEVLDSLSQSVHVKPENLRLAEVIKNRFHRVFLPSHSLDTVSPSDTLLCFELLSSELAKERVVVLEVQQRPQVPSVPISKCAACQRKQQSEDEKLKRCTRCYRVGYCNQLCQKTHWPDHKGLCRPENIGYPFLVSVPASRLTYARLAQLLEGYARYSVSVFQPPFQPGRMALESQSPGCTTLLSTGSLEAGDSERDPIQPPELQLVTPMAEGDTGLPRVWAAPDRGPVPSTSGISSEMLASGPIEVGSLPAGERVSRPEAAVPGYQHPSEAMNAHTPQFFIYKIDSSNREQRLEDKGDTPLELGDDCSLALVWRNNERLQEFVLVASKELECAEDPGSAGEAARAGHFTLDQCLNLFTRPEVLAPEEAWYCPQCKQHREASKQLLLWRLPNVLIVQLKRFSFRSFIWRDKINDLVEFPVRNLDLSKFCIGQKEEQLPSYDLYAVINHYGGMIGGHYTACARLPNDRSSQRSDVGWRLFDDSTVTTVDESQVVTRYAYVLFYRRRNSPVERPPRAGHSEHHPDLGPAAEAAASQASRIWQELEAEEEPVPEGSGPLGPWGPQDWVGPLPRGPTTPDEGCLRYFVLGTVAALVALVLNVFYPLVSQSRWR
In short: (§1)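 The table lists average log2 ratios of fragment over vehicle, from an unpaired t-test on global-median-normalised Spectronaut label-free quantities. Proteins with ≥2 unique peptides were used. Samples were HEK293T lysate (495 µg) treated in triplicate with fragment at 200 µM or vehicle for 3 h, then with Biotin-Ahx-Ub-VS (0.5 µM final) for 1 h, with labelled DUBs NeutrAvidin-enriched and run by diaPASEF LC-MS/MS.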

[2] = target: T2, USP22 (UniProt Q9UPT9)
T2 sequence (whole entry): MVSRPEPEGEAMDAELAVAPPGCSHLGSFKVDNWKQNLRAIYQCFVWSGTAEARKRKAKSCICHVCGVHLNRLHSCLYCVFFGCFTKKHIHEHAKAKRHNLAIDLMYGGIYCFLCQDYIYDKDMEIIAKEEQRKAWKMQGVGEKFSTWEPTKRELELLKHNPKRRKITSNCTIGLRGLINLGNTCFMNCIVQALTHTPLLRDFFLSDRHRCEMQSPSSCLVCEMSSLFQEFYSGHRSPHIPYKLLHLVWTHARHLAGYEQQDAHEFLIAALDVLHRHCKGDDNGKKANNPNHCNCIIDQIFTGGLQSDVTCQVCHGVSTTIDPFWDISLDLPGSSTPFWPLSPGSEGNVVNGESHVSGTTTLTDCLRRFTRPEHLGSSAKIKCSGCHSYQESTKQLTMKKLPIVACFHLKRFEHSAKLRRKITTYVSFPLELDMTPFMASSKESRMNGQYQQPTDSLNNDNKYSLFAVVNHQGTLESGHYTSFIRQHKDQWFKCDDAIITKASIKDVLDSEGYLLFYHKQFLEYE
In short: as §1

[3] = target: USP24 (UniProt Q9UPU5)
USP24, sequence (Q9UPU5 whole entry): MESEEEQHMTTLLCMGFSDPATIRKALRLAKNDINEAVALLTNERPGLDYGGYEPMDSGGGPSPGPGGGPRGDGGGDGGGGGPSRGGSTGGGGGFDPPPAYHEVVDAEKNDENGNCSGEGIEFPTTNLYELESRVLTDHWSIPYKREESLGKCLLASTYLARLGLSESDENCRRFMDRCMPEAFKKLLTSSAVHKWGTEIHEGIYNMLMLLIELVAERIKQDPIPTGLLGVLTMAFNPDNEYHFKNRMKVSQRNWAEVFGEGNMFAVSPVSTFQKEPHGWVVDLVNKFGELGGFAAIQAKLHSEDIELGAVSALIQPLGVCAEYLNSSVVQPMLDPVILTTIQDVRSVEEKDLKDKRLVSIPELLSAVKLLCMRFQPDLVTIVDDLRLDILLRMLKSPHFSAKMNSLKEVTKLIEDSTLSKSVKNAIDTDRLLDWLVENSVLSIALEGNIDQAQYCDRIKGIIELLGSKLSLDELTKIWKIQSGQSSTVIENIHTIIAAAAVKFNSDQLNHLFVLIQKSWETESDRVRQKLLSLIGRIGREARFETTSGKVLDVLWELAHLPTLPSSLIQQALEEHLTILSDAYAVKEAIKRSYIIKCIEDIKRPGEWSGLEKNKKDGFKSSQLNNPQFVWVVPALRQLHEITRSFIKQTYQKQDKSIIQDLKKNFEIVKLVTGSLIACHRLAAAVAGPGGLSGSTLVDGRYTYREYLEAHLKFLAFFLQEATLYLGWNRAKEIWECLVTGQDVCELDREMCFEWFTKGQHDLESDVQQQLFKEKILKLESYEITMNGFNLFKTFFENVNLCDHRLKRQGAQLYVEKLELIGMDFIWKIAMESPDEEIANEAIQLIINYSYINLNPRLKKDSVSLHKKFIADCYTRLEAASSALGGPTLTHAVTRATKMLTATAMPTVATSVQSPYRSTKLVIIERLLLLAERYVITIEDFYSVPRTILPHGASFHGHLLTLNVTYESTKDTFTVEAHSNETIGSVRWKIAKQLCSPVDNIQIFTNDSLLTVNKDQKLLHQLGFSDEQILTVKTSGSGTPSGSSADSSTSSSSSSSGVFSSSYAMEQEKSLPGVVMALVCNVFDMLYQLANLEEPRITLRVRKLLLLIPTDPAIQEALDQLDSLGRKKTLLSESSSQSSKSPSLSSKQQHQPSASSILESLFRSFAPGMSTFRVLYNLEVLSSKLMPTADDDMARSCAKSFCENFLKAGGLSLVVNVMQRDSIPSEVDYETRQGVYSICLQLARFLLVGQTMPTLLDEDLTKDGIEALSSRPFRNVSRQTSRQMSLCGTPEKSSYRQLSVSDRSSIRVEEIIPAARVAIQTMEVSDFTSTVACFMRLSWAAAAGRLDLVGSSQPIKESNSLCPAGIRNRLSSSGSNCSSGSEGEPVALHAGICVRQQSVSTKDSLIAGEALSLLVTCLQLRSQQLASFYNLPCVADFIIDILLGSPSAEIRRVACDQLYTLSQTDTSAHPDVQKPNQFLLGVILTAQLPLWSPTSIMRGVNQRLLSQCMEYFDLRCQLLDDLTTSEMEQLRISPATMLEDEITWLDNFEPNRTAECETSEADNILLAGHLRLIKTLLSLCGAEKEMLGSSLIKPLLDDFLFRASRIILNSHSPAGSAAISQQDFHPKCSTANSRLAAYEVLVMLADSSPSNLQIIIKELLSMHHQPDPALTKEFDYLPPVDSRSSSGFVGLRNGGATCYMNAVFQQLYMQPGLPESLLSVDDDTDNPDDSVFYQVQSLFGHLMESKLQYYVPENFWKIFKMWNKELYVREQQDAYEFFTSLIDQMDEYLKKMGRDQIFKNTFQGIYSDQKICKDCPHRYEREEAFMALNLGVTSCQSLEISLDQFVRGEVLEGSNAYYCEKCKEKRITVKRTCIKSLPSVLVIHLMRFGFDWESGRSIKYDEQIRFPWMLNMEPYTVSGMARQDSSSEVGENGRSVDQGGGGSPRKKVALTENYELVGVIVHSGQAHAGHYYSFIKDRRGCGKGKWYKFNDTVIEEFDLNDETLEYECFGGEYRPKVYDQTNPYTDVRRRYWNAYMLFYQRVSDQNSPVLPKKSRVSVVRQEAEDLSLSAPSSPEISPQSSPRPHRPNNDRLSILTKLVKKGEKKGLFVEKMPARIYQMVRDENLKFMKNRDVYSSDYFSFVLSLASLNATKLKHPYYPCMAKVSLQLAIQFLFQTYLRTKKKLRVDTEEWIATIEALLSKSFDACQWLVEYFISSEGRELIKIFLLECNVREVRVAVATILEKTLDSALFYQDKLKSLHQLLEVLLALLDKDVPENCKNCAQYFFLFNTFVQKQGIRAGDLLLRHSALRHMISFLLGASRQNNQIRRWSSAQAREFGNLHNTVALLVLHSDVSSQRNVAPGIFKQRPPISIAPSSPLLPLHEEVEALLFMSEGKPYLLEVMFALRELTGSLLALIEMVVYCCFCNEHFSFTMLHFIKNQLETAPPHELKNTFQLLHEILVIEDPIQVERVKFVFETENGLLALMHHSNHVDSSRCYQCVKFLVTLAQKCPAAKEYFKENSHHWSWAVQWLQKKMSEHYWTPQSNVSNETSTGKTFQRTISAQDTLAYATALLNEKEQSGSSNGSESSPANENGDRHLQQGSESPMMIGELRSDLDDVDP
In short: as §1

[4] = target: T3, USP25 (UniProt Q9UHP3)
T3 sequence (whole entry): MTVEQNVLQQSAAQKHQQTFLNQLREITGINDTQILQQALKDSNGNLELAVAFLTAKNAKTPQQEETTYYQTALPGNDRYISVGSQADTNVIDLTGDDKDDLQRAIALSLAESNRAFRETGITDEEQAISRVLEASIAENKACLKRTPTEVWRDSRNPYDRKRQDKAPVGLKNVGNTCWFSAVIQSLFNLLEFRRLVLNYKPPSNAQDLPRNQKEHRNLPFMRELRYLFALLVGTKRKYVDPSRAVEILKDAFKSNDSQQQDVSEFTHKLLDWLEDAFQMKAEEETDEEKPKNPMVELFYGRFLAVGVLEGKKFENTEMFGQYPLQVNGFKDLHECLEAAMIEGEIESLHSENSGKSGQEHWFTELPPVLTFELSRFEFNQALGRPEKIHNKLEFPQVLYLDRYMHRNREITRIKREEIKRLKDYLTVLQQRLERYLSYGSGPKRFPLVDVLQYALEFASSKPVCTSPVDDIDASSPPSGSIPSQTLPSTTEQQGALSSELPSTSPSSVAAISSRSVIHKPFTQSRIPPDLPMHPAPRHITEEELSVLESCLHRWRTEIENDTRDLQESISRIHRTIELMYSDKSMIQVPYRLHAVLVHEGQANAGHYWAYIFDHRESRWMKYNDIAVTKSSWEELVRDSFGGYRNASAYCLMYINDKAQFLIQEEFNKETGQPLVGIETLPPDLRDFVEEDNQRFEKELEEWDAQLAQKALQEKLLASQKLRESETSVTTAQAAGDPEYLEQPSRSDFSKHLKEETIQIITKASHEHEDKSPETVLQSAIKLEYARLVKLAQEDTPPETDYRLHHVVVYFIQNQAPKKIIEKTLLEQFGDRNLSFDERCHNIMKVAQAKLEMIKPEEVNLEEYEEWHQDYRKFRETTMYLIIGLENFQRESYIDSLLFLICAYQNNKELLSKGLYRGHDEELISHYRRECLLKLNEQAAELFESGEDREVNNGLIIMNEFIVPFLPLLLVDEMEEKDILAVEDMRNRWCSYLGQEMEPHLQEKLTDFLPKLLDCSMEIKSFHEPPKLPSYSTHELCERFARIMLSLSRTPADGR
In short: as §1

[5] = target: T4, USP28 (UniProt Q96RU2)
T4 sequence (whole entry): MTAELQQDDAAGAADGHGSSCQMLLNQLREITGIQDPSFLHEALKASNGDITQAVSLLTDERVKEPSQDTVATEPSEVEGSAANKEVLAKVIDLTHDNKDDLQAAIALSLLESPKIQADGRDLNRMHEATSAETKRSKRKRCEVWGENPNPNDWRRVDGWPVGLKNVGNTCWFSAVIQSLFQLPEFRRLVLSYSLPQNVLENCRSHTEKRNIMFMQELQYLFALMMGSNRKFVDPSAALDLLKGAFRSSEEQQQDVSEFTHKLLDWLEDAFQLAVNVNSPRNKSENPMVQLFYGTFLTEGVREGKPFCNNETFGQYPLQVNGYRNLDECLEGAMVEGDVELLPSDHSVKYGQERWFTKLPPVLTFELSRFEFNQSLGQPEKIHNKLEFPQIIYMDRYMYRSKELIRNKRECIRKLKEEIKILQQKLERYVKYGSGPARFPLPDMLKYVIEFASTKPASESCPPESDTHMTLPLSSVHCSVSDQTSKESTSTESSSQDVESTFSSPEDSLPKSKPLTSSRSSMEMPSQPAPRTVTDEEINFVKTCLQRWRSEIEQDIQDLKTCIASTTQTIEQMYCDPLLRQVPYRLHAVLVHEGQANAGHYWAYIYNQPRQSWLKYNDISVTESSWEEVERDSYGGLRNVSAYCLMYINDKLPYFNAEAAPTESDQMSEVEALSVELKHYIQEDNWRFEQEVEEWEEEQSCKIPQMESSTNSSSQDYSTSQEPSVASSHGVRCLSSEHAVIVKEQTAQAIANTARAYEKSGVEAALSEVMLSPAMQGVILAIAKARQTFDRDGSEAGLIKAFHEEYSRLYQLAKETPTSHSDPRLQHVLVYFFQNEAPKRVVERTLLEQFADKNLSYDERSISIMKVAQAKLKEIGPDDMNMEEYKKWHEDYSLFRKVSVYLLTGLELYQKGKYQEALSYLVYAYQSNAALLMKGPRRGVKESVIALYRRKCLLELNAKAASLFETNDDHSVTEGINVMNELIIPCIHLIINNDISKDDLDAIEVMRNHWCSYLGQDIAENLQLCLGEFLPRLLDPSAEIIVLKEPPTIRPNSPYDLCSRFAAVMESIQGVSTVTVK
In short: as §1

Measured: log2 ratio of Biotin-Ahx-Ub-VS probe labelling

N#Cc1ccc(CNC(=O)CCl)cc1
inactive: [1] -0.0911 | [2] 0.193 | [3] -0.183 | [4] -0.413 | [5] -0.49
